Sampled rows, rich in hits. Any-hit rate of the full collection: about 8.7%.
JMJD2A Tudor = blocks the human JMJD2A Tudor domain; AlphaScreen JMJD2A-Tudor / H3K4me3 peptide binding; Potency, µM (series often up to 114 µM), without a hit: at the top dose activity change, negative = inhibition, most hits filed as inhibitors; AID 504339; 390,000 tested, 4.4% active; O75164; further: on the % scale 0 is the no-effect control and ±100 the full control effect; nearly all actives have a fitted effect of over 50% in size
HP1b binding inh = inhibitors of HP1-beta chromodomain binding to methylated histone tails | Potency, µM (titrated, usually from 114 µM), for the others: at the highest dose activity change, negative = inhibition, most hits filed as inhibitors | 390,000 tested, 0.56% active | AlphaScreen HP1-beta / biotin-H3K9me3 peptide binding; further: nearly all actives have a fitted effect of over 70% in size
Target sequence (P83916 whole entry, looked up): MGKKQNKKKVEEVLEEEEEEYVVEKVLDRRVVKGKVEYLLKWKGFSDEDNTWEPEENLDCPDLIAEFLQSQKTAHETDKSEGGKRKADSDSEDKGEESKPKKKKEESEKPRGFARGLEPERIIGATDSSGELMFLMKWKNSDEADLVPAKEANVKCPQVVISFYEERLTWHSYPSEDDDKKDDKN
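AlphaScreen: HP1-beta (50 nM) preformed 30 min with biotin-H3(1-18)K9me3 peptide (50 nM) in PBS pH 7.4, 0.01% Tween-20. Compound added for 30 min at RT, then streptavidin donor/nickel chelate acceptor beads (10 ug/mL) for 30 min.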
Sfp PPTase inh = Sfp phosphopantetheinyl transferase inhibition; Potency, µM, for the others: largest response in the series, negative = inhibition, most hits filed as inhibitors; Biochemical Sfp PPTase activity, qHTS; 310,000 tested, 3.5% active; Q9F4F7;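 further: the enzyme is Sfp with the accession as filed and its product quenches rhodamine fluorescence; 0% = enzyme reaction without inhibitor and -100% = no enzyme wells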
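With Hepes-Na pH 7.6 buffer containing 10 mM MgCl2, Sfp (15 nM) modified BHQ-2-YbbR (12.5 uM) using rhodamine-CoA (5 uM). Two reads 30 minutes apart at 525/598 nm yielded each well's rate.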
G9a block = G9a (human) methyltransferase inhibition. Q96KQ7. G9a H3K9 monomethylation, AlphaScreen, 2 h. 350,000 tested, 8.8% active. Potency, µM (doses to about 102 µM), for the others: top-dose activity, negative = inhibition, hits mostly inhibitors; further: on the % scale 0 is the no-effect control and ±100 the full control effect; nearly all actives have a fitted effect of over 75% in size
Target sequence (Q96KQ7 913-1193 limits assumed): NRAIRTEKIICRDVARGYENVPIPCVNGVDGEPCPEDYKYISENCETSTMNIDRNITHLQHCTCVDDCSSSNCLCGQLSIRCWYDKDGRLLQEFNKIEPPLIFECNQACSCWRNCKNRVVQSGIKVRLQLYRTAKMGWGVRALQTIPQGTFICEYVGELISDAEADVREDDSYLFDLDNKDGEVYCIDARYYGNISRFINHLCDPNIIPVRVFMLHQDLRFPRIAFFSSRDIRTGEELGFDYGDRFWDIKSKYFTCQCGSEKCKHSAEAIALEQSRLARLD
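Step 1: enzyme (final 20 nM) with compound, 15 min RT. Step 2: substrate peptide 500 nM and SAM 20 uM, 2 h RT. Step 3: anti-H3K9me1 antibody and AlphaScreen beads, 10 min, then plate read.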
12-LOX inh = blocks human arachidonate 12S-lipoxygenase | P18054 | purified 12hLO, xylenol orange hydroperoxide absorbance | Potency, µM (doses to about 108 µM), without a hit: at the top dose activity change, negative = inhibition, hits mostly inhibitors | 580,000 tested, 1.1% active | AID 1671190; further: on the % scale 0 is the no-effect control and ±100 the full control effect
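Purified human 12hLO at 150 nM in 25 mM Hepes, 0.01% Triton X-100, pH 7.0, preincubated 15 min at room temperature with compound. Reaction started with 40 uM arachidonic acid, 30 min at room temperature. Hydroperoxide measured by Fe-xylenol orange, 573/405 nm absorbance ratio.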
BAZ2B inh = inhibitors of human BAZ2B bromodomain | 360,000 tested, 4.4% active | Q9UIF8 | AID 504333 | AlphaScreen BAZ2B-H3K14Ac peptide displacement | Potency, µM (highest dose often 114 µM), inactives show top-dose activity change, negative = inhibition, usual class: inhibitors; further: on the % scale 0 is the no-effect control and ±100 the full control effect; nearly all actives have a fitted effect of over 60% in size
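BAZ2B (50 nM) with biotin-H3(5-23)K14Ac peptide (50 nM) in PBS pH 7.4, 0.01% Tween-20, preformed 30 min, then compound 30 min at room temperature; top concentration 110uM. AlphaScreen streptavidin donor/nickel chelate acceptor beads (10 ug/mL final), 20 min dark, signal read.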
An asterisk follows results filed as active; u = inconclusive; x = not tested or not shown; [ ] = dose if it differs, or a comment. The call rests on the fitted dose curve; in most records, active means well fitted curve in the direction sought with a large enough effect; inconclusive means small, poorly fitted or top-dose-only effect, or another doubt; inactive means no such curve, though single readings can be large; an effect the other way counts as inactive or inconclusive. Potency means the concentration at half of the fitted maximal effect.

SMILES | JMJD2A Tudor | HP1b binding inh | Sfp PPTase inh | G9a block | 12-LOX inh | BAZ2B inh
COc1cccc(Nc2cc(CN3CCC(C)(NC(C)=O)CC3)cc(OC)c2)c1 | x | x | x | x | 40µM* | x
CCN(CC)CCNCc1cc(Cl)c(OCC(=O)Nc2ccccc2)c(OC)c1 | -2% | 45% | 5% | 45µM* | -14% | -31%
Cc1ccc(SCC(=O)Nc2ccc(N3CCOCC3)cc2)cc1 | -7% | 13% | 16% | -27% | u | -20%
COc1cccc(OC)c1C(=O)NC(C)CCc1ccccc1 (stereo unspecified) | -10% | 13% | 16% | -9%[0.501 µM] | 0% | 2%
CCCn1c(N2CCOCC2)nc2c1c(=O)n(C)c(=O)n2C | x | x | x | x | 36% | x
Cc1ccccc1CN(C)CC(=O)Nc1cccc(S(=O)(=O)N(C)c2ccccc2)c1 | 79µM* | 5% | 12% | 1% | 26% | -4%
Cc1[nH]c2ccc(C(=O)N3CCN(c4ccc(F)cc4)CC3)cc2c1C | 50µM* | -24% | 1% | 79µM* | u | 35µM*
COCCn1nnnc1C(C(C)C)N1CCN(C(=O)c2ccco2)CC1 (stereo unspecified) | 45µM* | 0% | 23% | -3%[12.7 µM] | u | -1%
CCn1cnc2c1c(=O)n(CC(=O)N(C)CC(=O)NC(C)(C)C)c(=O)n2Cc1ccccc1 | x | x | x | x | 8% | x
Fc1cccc(Cl)c1C1Nc2cccc3cccc(c23)N1 | u | -16% | -15% | x | u | 32µM*
CC(C)(C)C(=O)/C(=C/c1ccncc1)n1cncn1 | -21% | 17% | 35µM* | x | -1% | -4%
COc1ccc(Nc2cc(C(=O)N3CCc4ccccc4C3)c3ccccc3n2)c(OC)c1 | u | 4% | 3% | 18µM* | -10% | u
O=C(Cc1ccc(Br)cc1)Nc1ccccc1N1CCCC1 | u | -3% | 10% | 50µM* | -3% | u
O=C(NCc1cccs1)C1CN(c2ccccc2)C(=O)N1 (stereo unspecified) | x | x | x | x | 6%[176 µM] | x
COCCn1c(C23CC4CC(CC(C4)C2)C3)n[nH]c1=S | 7.1µM* | 28% | 32µM* | u | u | -5%
COCCOc1ccc2c(n1)CCN(C(=O)NCCC(C)C)C2 | x | x | x | x | 52% | x
COCCNc1nc2nonc2nc1N1C[C@H]2CC[C@H]1C2 | 7% | 37% | -1% | 79µM* | 412% | 4%
O=C(C[C@@H]1O[C@H](CNS(=O)(=O)c2ccccc2)[C@@H](O)[C@H]1O)N1CCN(c2ccccc2)CC1 | x | x | x | x | 6% | x
N#Cc1ccc(C(=O)N2CC[C@@H](CC(=O)O)[C@@H](CC3=NCCc4ccccc43)C2)cc1 | x | x | x | x | -5%[176 µM] | x
O=C(CCSc1nnc(NC2CC2)s1)Nc1ccc(Br)cc1 | x | x | x | x | -27% | x
COc1ccccc1CN1CCSCC1 | 6.3µM* | 71µM* | -9% | u | u | 50µM*
CC(C)COc1ccc(C(=O)OCC[N+]2(C)CCOCC2)cc1 | x | x | x | x | 5.6µM* | x
CCCOC(=S)N/C(=N\S(=O)(=O)c1ccccc1)c1ccccc1 | -18% | -26% | 16µM* | 10µM* | 35µM* | 7%
O=S1(=O)N=C(Oc2ccccc2F)c2ccccc21 | 79µM* | x | x | x | x | x
Oc1ccc(-c2csc(-c3cccnc3)n2)cc1O | 7.1µM* | 79µM* | u | x | 10% | 45µM*
SMILES | JMJD2A Tudor | HP1b binding inh | Sfp PPTase inh | G9a block | 12-LOX inh | BAZ2B inh
CCOc1ccc(S(=O)(=O)N2Cc3ccccc3CC2C(=O)O)cc1 (stereo unspecified) | 3%[11.4 µM] | 26% | 24% | 50µM* | 10% | u
CC(=O)c1ccc(OCCCCN2CCCC2)cc1 | x | x | x | x | -62% | x
CCOc1ccc(Nc2cc(C)c3ccccc3n2)cc1 | u | 6% | -1% | u | u | -31%
Oc1ccc(N=Nc2ccc3c(c2)OCCO3)c(O)c1 | 40µM* | -35% | 10% | u | -7% | u
COc1ccc2c(c1)N(C)/C(=C/c1cccc[n+]1C)S2 | u | 34% | -11% | 35µM* | u | u
COC(=O)c1ccccc1NC(=O)c1ccccc1SC | 26% | 40% | u | 8.9µM* | u | 62%
O=C(CSc1nnc(-c2ccncc2)o1)Nc1ccccc1Cl | 2% | 39% | 7% | 6%[59 µM] | 1% | -2%
COc1cc(C(=O)NC(=S)Nc2ccc([N+](=O)[O-])cc2)cc(OC)c1OC | u | -10% | 45µM* | u | -21% | 4%
N#Cc1c(-c2ccccc2)cc(C2CC2)nc1SCC(=O)c1cccs1 | -1% | 44% | 3% | 50% | 0% | 4%
CC(C)(C)NC(=O)C(=O)NN=C1CCCCCCCCCCC1 | -21% | 18% | 79µM* | 89%[59 µM] | 11% | 8%
COc1ccc(-c2csc(Nc3ccc(S(=O)(=O)Nc4cc(C)on4)cc3)n2)cc1C | u | -15% | -27% | 40µM* | u | 50µM*
O=C1NCCN(Cc2cccc(Oc3ccccc3)c2)C1CC(=O)N1CCCCC1 (stereo unspecified) | -30% | 4% | -5% | x | -8% | -25%
Cc1cccc(-n2c(Cc3ccccc3)n[nH]c2=S)c1 | 32µM* | 2% | 7% | 22µM* | u | -20%
COc1ccccc1Nc1ccc(S(=O)(=O)N2CCCCC2)cc1[N+](=O)[O-] | 10µM* | u | 4% | u | -4% | 8.9µM*
Cc1ccccc1C(=O)NNC(=S)NC(=O)c1cccnc1 | -27% | -2% | u | 6.3µM* | u | -3%
CC(C(=O)NC1CCCCC1)(c1ccccc1)c1ccccc1 | x | x | x | x | 6% | x
CCOc1cc(/C=C2/C(=N)N3N=C(C)SC3=NC2=O)ccc1OS(=O)(=O)c1ccc(C)cc1 | -22% | 1% | 4% | 2% | 3% | 8%
CCOC(=O)c1c(N)sc(C(=O)Nc2ccccc2)c1C | -30% | u | 20µM* | -2%[0.501 µM] | 0% | -15%
O=C(COC(=O)CCCOc1ccc(Cl)cc1Cl)Nc1cccc(Cl)c1 | 26% | 78% | 2% | 69%[59 µM] | -13% | 19%
Cc1ccc(CN2CCCCCCNC(=O)CC2)s1 | x | x | x | x | 12% | x
COc1ccc(NCc2ccc([N+](=O)[O-])s2)c(OC)c1 | 40µM* | 18µM* | -26% | 10µM* | u | 32µM*
